# According to ChEMBL document CHEMBL2218924, “A broad activity screen in support of a chemogenomic map for kinase signalling research and drug discovery” (Biochem J, 2013):
# Columns and labels:
# [1] = molecular target: Ribosomal protein S6 kinase beta-1 (Homo sapiens) (UniProt P23443); settings: at 1 µM
# [2] = molecular target: Ribosomal protein S6 kinase beta-1 (Homo sapiens) (UniProt P23443); settings: at 10 µM
# [3] = molecular target: Serine/threonine-protein kinase Nek6 (Homo sapiens) (UniProt Q9HC98); settings: at 1 µM
# Chain of Serine/threonine-protein kinase Nek6 (Homo sapiens) (Q9HC98 whole entry): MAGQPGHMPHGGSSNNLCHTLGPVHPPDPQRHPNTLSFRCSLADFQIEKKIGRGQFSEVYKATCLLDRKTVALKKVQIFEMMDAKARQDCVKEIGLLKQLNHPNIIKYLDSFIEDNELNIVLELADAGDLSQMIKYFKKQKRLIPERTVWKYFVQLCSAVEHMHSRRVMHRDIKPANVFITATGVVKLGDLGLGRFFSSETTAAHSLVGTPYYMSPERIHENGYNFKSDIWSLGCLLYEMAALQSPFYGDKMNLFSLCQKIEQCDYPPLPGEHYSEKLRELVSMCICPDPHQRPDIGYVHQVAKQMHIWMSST
# [4] = molecular target: Serine/threonine-protein kinase Nek6 (Homo sapiens) (UniProt Q9HC98); settings: at 10 µM
# [5] = molecular target: Serine/threonine-protein kinase Nek7 (Homo sapiens) (UniProt Q8TDX7); settings: at 1 µM
# Chain of Serine/threonine-protein kinase Nek7 (Homo sapiens) (Q8TDX7 whole entry, looked up): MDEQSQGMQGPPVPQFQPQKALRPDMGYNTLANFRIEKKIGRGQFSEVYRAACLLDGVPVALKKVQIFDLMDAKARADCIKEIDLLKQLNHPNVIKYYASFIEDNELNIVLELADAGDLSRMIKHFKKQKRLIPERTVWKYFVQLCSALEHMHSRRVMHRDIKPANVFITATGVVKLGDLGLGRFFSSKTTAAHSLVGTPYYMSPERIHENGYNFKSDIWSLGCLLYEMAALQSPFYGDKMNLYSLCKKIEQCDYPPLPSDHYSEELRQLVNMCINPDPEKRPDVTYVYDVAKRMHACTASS
# [6] = molecular target: Serine/threonine-protein kinase Nek7 (Homo sapiens) (UniProt Q8TDX7); settings: at 10 µM
# [7] = molecular target: T1, Serine/threonine-protein kinase NLK (Homo sapiens) (UniProt Q9UBE8); settings: at 1 µM
# T1 sequence (whole entry): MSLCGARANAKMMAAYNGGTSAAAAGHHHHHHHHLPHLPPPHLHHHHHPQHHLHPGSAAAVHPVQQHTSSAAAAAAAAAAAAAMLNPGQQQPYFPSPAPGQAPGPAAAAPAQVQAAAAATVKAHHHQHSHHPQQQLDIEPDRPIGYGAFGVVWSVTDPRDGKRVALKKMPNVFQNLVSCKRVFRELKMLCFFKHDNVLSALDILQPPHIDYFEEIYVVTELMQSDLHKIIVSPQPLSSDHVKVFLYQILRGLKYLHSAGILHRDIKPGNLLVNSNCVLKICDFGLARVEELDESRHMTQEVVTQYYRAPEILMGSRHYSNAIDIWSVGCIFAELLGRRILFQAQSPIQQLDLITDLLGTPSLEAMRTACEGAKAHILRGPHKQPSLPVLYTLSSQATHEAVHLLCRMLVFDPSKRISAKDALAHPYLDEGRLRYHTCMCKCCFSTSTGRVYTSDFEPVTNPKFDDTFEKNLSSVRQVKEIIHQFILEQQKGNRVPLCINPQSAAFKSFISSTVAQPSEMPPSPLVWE
# [8] = molecular target: T1, Serine/threonine-protein kinase NLK (Homo sapiens); settings: at 10 µM
# [9] = molecular target: Serine/threonine-protein kinase PAK 2 (Homo sapiens) (UniProt Q13177); settings: at 1 µM
# Chain of Serine/threonine-protein kinase PAK 2 (Homo sapiens) (Q13177 whole entry): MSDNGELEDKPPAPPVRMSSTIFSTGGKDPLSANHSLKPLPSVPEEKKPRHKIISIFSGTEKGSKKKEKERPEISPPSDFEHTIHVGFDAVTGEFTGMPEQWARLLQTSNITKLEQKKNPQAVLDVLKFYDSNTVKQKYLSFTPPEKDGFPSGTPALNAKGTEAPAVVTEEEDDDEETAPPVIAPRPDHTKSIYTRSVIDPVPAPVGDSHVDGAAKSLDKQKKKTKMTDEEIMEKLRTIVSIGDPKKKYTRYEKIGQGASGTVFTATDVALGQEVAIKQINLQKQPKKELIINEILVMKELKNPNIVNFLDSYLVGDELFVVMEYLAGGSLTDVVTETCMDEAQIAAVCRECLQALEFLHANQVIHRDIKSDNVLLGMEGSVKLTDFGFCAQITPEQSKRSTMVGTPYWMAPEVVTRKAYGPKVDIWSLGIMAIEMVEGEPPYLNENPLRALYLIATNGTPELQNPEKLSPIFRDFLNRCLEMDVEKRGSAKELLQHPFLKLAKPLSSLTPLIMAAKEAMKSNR
# [10] = molecular target: Serine/threonine-protein kinase PAK 2 (Homo sapiens) (UniProt Q13177); settings: at 10 µM
# [11] = molecular target: Serine/threonine-protein kinase PAK 4 (Homo sapiens) (UniProt O96013); settings: at 1 µM
# Chain of Serine/threonine-protein kinase PAK 4 (Homo sapiens) (O96013 whole entry, looked up): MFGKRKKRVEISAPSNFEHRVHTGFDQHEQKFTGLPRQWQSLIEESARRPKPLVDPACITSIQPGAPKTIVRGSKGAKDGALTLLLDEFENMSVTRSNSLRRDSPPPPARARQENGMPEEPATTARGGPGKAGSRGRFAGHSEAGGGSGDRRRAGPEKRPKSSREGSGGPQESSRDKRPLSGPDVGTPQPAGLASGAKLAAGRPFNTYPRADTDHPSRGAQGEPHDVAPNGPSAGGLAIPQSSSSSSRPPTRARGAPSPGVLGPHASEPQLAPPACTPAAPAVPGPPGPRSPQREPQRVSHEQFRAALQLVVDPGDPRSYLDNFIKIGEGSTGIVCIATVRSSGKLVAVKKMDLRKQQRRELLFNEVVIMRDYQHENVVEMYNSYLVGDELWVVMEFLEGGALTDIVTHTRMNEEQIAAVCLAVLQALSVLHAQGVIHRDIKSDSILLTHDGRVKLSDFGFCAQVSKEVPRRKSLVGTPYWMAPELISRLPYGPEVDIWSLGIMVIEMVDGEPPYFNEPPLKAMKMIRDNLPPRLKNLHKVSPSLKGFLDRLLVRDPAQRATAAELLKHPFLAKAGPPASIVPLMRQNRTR
# [12] = molecular target: Serine/threonine-protein kinase PAK 4 (Homo sapiens) (UniProt O96013); settings: at 10 µM
# [13] = molecular target: Serine/threonine-protein kinase PAK 5 (Homo sapiens) (UniProt Q9P286); settings: at 1 µM
# Chain of Serine/threonine-protein kinase PAK 5 (Homo sapiens) (Q9P286 whole entry, looked up): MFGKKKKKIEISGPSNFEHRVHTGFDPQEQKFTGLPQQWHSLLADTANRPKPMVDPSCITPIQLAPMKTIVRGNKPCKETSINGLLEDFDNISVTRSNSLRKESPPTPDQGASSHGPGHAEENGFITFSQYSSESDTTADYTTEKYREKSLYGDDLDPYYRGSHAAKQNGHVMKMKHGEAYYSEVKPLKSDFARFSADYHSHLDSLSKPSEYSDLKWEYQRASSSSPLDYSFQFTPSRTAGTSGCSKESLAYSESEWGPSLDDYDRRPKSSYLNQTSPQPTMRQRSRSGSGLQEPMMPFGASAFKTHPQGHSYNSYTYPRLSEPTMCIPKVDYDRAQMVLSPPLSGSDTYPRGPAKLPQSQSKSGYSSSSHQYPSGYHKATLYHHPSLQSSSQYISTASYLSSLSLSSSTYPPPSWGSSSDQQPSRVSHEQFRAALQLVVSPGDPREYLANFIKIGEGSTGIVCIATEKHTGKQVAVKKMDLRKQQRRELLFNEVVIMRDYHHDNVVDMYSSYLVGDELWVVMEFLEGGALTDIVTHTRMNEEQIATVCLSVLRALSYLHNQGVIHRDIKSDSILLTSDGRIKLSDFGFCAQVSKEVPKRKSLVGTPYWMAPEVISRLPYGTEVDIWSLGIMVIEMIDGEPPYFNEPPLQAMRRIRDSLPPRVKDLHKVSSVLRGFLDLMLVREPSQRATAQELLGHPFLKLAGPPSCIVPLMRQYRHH
# [14] = molecular target: Serine/threonine-protein kinase PAK 5 (Homo sapiens) (UniProt Q9P286); settings: at 10 µM
# [15] = molecular target: Serine/threonine-protein kinase PAK 6 (Homo sapiens) (UniProt Q9NQU5); settings: at 1 µM
# Chain of Serine/threonine-protein kinase PAK 6 (Homo sapiens) (Q9NQU5 whole entry, looked up): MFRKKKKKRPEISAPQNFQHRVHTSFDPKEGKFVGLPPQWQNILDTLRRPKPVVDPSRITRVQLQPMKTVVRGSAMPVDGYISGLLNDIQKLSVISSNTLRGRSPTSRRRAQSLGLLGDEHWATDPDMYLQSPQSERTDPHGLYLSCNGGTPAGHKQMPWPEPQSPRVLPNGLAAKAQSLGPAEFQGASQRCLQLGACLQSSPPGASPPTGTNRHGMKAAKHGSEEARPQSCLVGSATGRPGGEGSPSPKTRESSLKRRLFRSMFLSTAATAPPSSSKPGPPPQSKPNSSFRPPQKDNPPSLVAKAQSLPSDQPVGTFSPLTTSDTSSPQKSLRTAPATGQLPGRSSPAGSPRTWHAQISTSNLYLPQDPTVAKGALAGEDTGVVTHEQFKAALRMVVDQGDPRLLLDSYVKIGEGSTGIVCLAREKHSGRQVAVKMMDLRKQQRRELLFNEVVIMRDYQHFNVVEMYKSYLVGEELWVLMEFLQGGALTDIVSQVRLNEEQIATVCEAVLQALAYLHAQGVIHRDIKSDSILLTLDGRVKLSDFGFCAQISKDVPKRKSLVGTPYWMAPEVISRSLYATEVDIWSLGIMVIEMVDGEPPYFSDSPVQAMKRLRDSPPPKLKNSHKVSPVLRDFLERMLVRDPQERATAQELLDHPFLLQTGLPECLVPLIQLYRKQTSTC
# [16] = molecular target: Serine/threonine-protein kinase PAK 6 (Homo sapiens) (UniProt Q9NQU5); settings: at 10 µM
# [17] = molecular target: Activated CDC42 kinase 1 (Homo sapiens) (UniProt Q07912); settings: at 1 µM
# Chain of Activated CDC42 kinase 1 (Homo sapiens) (Q07912 whole entry, looked up): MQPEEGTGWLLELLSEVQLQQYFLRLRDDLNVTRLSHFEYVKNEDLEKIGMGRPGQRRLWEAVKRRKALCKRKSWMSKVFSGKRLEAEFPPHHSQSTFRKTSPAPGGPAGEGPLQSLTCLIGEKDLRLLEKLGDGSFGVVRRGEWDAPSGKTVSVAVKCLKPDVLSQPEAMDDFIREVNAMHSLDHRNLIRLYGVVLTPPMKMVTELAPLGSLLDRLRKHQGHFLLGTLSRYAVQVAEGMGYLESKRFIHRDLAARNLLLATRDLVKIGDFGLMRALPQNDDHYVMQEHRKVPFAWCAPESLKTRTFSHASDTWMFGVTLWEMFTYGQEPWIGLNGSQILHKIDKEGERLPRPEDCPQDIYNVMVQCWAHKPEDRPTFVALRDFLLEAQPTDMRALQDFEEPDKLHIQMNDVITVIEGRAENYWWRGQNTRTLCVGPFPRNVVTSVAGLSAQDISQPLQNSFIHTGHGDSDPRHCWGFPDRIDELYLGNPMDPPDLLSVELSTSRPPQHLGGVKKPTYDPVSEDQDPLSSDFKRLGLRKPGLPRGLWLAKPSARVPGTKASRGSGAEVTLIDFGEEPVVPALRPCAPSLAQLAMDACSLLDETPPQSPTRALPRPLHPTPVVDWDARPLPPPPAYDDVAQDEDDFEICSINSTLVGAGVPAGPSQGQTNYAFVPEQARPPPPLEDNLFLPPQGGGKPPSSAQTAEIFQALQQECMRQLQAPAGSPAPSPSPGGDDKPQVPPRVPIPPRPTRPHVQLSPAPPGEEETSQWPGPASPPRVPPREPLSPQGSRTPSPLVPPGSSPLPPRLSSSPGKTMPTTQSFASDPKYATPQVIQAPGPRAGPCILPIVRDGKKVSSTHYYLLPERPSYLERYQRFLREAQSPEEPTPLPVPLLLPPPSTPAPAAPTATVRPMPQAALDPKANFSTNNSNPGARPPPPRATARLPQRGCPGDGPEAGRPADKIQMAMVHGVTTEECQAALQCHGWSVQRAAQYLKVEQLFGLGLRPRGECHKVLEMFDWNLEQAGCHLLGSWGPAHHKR
# [18] = molecular target: Activated CDC42 kinase 1 (Homo sapiens) (UniProt Q07912); settings: at 10 µM
# [19] = molecular target: ALK tyrosine kinase receptor (Homo sapiens) (UniProt Q9UM73); settings: at 1 µM
# [20] = molecular target: PAS domain-containing serine/threonine-protein kinase (Homo sapiens) (UniProt Q96RG2); settings: at 10 µM
# Chain of Ribosomal protein S6 kinase beta-1 (Homo sapiens) (P23443 whole entry, looked up): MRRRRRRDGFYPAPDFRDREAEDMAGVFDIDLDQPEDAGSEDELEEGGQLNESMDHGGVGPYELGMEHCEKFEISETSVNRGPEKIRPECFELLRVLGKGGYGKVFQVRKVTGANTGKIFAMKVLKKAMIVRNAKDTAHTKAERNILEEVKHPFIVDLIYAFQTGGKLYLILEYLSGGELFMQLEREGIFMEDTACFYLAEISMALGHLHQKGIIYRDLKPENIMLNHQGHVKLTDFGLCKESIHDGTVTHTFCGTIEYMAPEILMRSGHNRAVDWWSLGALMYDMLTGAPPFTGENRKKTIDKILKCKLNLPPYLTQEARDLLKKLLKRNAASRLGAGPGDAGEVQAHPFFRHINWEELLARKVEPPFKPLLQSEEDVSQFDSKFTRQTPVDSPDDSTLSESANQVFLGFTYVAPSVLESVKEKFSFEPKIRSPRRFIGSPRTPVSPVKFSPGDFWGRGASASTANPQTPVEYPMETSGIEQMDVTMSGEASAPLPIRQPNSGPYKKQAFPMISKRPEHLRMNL
Structure (SMILES),residual activity [1],residual activity [2],residual activity [3],residual activity [4],residual activity [5],residual activity [6],residual activity [7],residual activity [8],residual activity [9],residual activity [10],residual activity [11],residual activity [12],residual activity [13],residual activity [14],residual activity [15],residual activity [16],residual activity [17],residual activity [18],residual activity [19],residual activity [20]
CO[C@H]1C[C@@H]2CC[C@@H](C)[C@@](O)(O2)C(=O)C(=O)N2CCCC[C@H]2C(=O)O[C@H]([C@H](C)C[C@@H]2CC[C@@H](O)[C@H](OC)C2)CC(=O)[C@H](C)/C=C(\C)[C@@H](O)[C@@H](OC)C(=O)[C@H](C)C[C@H](C)/C=C/C=C/C=C/1C,92%,147%,97% (inactive),118%,97% (inactive),115% (inactive),101%,91%,101%,95%,89%,88%,97%,109%,106%,136%,82%,63%,82%,–
COc1cc2ncnc(N3CCN(C(=O)Nc4ccc(Oc5ccccc5)cc4)CC3)c2cc1OC,–,–,91% (inactive),126%,97% (inactive),113% (inactive),88%,89%,110%,86%,94%,84%,91%,122%,112%,–,68%,54%,73%,–
N#Cc1cnc2cnc(NCc3cccnc3)cc2c1Nc1ccc(F)c(Cl)c1,1%,-1%,–,–,–,–,93%,89%,103%,90%,65%,18%,11%,5%,2%,2%,3%,1%,90%,63%
COc1cc2ncnc(Nc3ccc(Oc4ccccc4)cc3)c2cc1OC,92%,88%,97% (inactive),118%,97% (inactive),112% (inactive),96%,82%,98%,87%,94%,80%,108%,136%,98%,124%,28%,9%,54%,131%
Nc1n[nH]c2nnc(-c3c(-c4ccccc4)nn4ccccc34)cc12,112%,100%,107% (inactive),98%,106% (inactive),106% (inactive),–,74%,98%,87%,94%,90%,112%,90%,93%,99%,61%,29%,77%,114%
Oc1n[nH]c2nnc(-c3c(-c4ccccc4)nn4ccccc34)cc12,106%,96%,103% (inactive),110%,100% (inactive),96% (inactive),90%,86%,94%,99%,95%,92%,101%,101%,98%,98%,29%,14%,92%,104%
O=C1c2ccccc2-[n+]2ccc3c([nH]c4ccccc43)c21,86%,54%,109% (inactive),104%,–,101% (inactive),86%,70%,107%,94%,90%,92%,82%,90%,102%,84%,77%,55%,85%,119%
N#CCCc1ccc2c(c1)-c1[nH]c3ccc([N+](=O)[O-])cc3c1CC(=O)N2,–,–,–,–,–,–,–,64%,62%,37%,13%,4%,16%,7%,55%,16%,32%,13%,73%,52%
Cn1nc2c3c(cccc31)C(=O)c1ccccc1-2,70%,62%,108% (inactive),104%,107% (inactive),86% (inactive),–,87%,102%,98%,97%,87%,86%,–,108%,–,61%,31%,72%,95%
O=c1cc(-c2cccc3c2Sc2ccccc2S3)oc(N2CCOCC2)c1,119%,93%,108% (inactive),122%,109% (inactive),140% (inactive),101%,101%,113%,95%,106%,96%,108%,91%,89%,72%,89%,84%,97%,80%
CN(C)CCCn1cc(C2=C(c3c[nH]c4ccccc34)C(=O)NC2=O)c2ccccc21,11%,2%,–,113%,117% (inactive),121% (inactive),127%,88%,115%,–,102%,75%,88%,77%,–,78%,112%,45%,–,18%
Nc1nc(Nc2ccc(S(N)(=O)=O)cc2)nn1C(=S)Nc1c(F)cccc1F,14%,11%,89% (inactive),44%,–,–,17%,3%,47%,7%,6%,0%,9%,1%,14%,4%,9%,0%,16%,89%
Cc1cc2ncc(-c3ccccc3)nc2cc1C,80%,52%,104% (inactive),102%,106% (inactive),101% (inactive),105%,91%,97%,94%,104%,88%,–,92%,94%,77%,–,59%,82%,–
Cc1nc(-c2ccccc2)c(-c2ccncc2)o1,83%,56%,105% (inactive),–,107% (inactive),106% (inactive),103%,48%,102%,101%,100%,104%,106%,95%,109%,90%,74%,64%,100%,91%
COc1ccc(CNc2nc(N(CCO)CCO)nc3c2ncn3C(C)C)cc1,74%,49%,107% (inactive),96%,96% (inactive),86% (inactive),89%,86%,102%,87%,89%,56%,95%,66%,87%,63%,70%,51%,80%,129%
N#CC(C#N)=C(N)/C(C#N)=C/c1ccc(O)cc1,66%,77%,–,–,–,–,–,–,88%,97%,98%,91%,–,–,100%,87%,84%,70%,88%,65%
O=[N+]([O-])c1ccc(-c2nc(-c3ccc(F)cc3)c(-c3ccncc3)[nH]2)cc1,122%,62%,109% (inactive),123%,99% (inactive),111% (inactive),31%,40%,105%,101%,108%,98%,94%,96%,102%,105%,50%,11%,83%,119%
Oc1ccc(Nc2nc(-c3ccc(Cl)cc3)cs2)cc1,119%,87%,116% (inactive),123%,110% (inactive),106% (inactive),110%,74%,105%,106%,103%,98%,106%,104%,109%,103%,89%,80%,82%,126%
